# Counter-ions that a name gives are not always drawn. ± gives the standard deviation of the averaged measurements.
# System: TDF
# Assay: cell number relative to DMSO (% of DMSO); higher = more cells (less growth inhibition / toxicity)
# Details: concentration: 10 µM; 24 h
# Procedure, shortened: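 After 24 h at 37 °C with compounds at 10 µM, in triplicate, HCC1569 and TDF cells were fixed with 3.7% formaldehyde. Immunostaining used a rabbit anti-H1.0 antibody and an AlexaFluor 647 secondary, with DAPI, and six fields per well were imaged at ×10. H1.0 nuclear intensity or cell number is presented as percent of the plate control, from the median of replicates, with HCC1569 values smoothed for positional effects.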
# 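Also: TDF denotes transformed human dermal fibroblasts of mesenchymal origin.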
row,Compound,cell number
1,COCCc1ccc(OCC(O)CNC(C)C)cc1.COCCc1ccc(OCC(O)CNC(C)C)cc1.O=C(O)C(O)C(O)C(=O)O (racemic),106
2,O=c1[nH]c(=O)n(C2CCCO2)cc1F (centres undefined) [Ftorafur],102
3,CC12CCC3c4ccc(O)cc4CCC3C1CC(O)C2O (centres undefined) [Estriol],97.8
4,CC1CCN(C(=O)CC#N)CC1N(C)c1ncnc2[nH]ccc12 (centres undefined) [Tasocitinib],110
5,COC(=O)C(N)Cc1ccc(Cl)cc1.Cl (racemic) [DL-p-Chlorophenylalanine methyl ester hydrochloride],92.3
6,N[C@H](CO)C(=O)O [D-Serine],112
7,O=C1NC(=O)C(=Cc2ccc3c(c2)OC(F)(F)O3)S1 [PI 3-KbInhibitor II],96.8
8,O=C(Nc1ccc(Oc2ccnc3[nH]ccc23)c(F)c1)c1cccn(-c2ccc(F)cc2)c1=O,103
9,NC(=S)c1ccc[n+](C2OC(COP(=O)([O-])OP(=O)(O)OCC3OC(n4cnc5c(N)ncnc54)C(OP(=O)([O-])O)C3O)C(O)C2O)c1.[Na+] (centres undefined) [Thio-NADP sodium],100
10,c1ccc(C2CN3CCSC3=N2)cc1 (centres undefined) [Levamisole],94.6
11,CCN(CC)C(=S)SSC(=S)N(CC)CC [Disulfiram],39 ± 4.7
12,CC1C(=O)N=C2Nc3cccc(Cl)c3CN21 (centres undefined) [Quazinone],106
13,"COc1ccc(/C=C\c2cc(OC)c(OC)c(OC)c2)cc1O [2-methoxy-5-[(Z)-2-(3,4,5-trimethoxyphenyl)ethenyl]phenol]",11.5
14,COc1ccc2cc(OCC3(C(=O)O)CN(C(=O)c4ccc(F)cc4)C3)ccc2c1,103
15,CC(CCc1ccccc1)NCC(O)c1ccc(O)c(C(N)=O)c1.Cl (centres undefined) [Labetalol hydrochloride],106
16,Cn1cc(-c2ccc3nnc(C(F)(F)c4ccc5ncccc5c4)n3n2)cn1,96
17,Nc1nc(=O)n(C2CSC(CO)O2)cc1F (centres undefined) [Emtricitabine],99.4

row,Compound,cell number
1,NS(=O)(=O)c1cc2c(cc1Cl)NC(C1CC3C=CC1C3)NS2(=O)=O (centres undefined) [Cyclothiazide],105
2,CN1CCC(=C2c3ccccc3CC(=O)c3sccc32)CC1 [Ketotifen],102
3,Cc1cc(CS(=O)(=O)c2ccccc2)cc(OCc2ccc(CN3CCC[C@@H]3CO)cc2)c1 [PF-543 hydrochloride],90.2
4,Cc1nc(Nc2ncc(C(=O)Nc3c(C)cccc3Cl)s2)cc(N2CCN(CCO)CC2)n1 [Dasatinib],93.4
5,CN1CCCCC1CCN1c2ccccc2Sc2ccc(S(C)=O)cc21.O=S(=O)(O)c1ccccc1 (centres undefined) [Mesoridazine besylate],111
6,CC[C@H](C(=O)Nc1ccccc1N1CCCC1)c1ccccc1 [(2S)-2-Phenyl-N-[2-(1-pyrrolidinyl)phenyl]butanamide],103
7,"O=C(O)CCC(C(=O)O)N1C(=O)c2ccccc2C1=O [L-Glutamic acid, N-phthaloyl-]",110
8,CCCCCCCCCCCC=CCCCCCC(=O)O [7(E)-Nonadecenoic acid],104
9,CC1CCCC(C)N1NC(=O)c1ccc(Cl)c(S(N)(=O)=O)c1 (centres undefined) [Clopamide],104
10,C[C@@H](Nc1ncnc2[nH]c(-c3ccc(O)cc3)cc12)c1ccccc1,64.8
11,CC(C)(Oc1ccc(CCNC(=O)c2ccc(Cl)cc2)cc1)C(=O)O [Bezafibrate],105
12,COc1ccccc1CNCCCCCCNCCCCCCCCNCCCCCCNCc1ccccc1OC.Cl.Cl.Cl.Cl [Methoctramine tetrahydrochloride],87.6
13,O=C1NC(C(=O)O)CS1 (centres undefined) [Procysteine],110
14,Nc1ccc(S(=O)(=O)Nc2ncccn2)cc1 [Sulfadiazine],108
15,CCC(=O)OC1(C(=O)CCl)C(C)CC2C3CCC4=CC(=O)C=CC4(C)C3(F)C(O)CC21C (centres undefined) [Clobetasol Propionate],114
16,CCCCCCCCCC(=O)NC(CN1CCOCC1)C(O)c1ccccc1 (racemic),93.9
17,CCCCCOC(=O)Nc1nc(=O)n(C2OC(C)C(O)C2O)cc1F (centres undefined) [Capecitabine],98.9

# Reference: the supplement of paper PMC7156485
